Laboratory results as given in PMC7862700, “An all-to-all approach to the identification of sequence-specific readers for epigenetic DNA modifications on cytosine”.

Legend:
Assay in all cases: DAPPL (digital affinity profiling via proximity ligation, sequencing); 10 mM Tris-HCl pH 7.5, 50 mM NaCl, 1 mM DTT, 4% glycerol, room temperature, 30 min; GST-TFs on glutathione beads, 16-mer random dsDNA library, 0.1% formaldehyde crosslink after washing; high values mean tight binding
Conditions in all cases: protein: recombinant; tags: N-terminal GST; dsDNA, one strand shown
[1] = target: T1, FLI1 (Homo sapiens, UniProt Q01543 1-452)
T1 sequence: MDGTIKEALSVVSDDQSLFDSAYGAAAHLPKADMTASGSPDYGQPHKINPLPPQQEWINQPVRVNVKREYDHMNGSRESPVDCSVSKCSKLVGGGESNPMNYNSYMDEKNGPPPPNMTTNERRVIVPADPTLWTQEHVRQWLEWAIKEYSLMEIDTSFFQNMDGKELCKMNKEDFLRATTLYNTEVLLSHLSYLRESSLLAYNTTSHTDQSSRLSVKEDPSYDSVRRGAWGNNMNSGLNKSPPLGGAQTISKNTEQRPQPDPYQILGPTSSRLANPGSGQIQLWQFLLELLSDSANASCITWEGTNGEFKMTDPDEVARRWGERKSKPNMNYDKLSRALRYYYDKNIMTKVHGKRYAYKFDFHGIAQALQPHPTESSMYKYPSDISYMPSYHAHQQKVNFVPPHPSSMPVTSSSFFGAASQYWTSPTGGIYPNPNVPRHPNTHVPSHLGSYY
Procedure, shortened: (§1)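 Each value of binding signal is a hexamer's read frequency for a factor divided by the same hexamer's frequency in the tag-only sample. Barcoded, bead-captured GST fusions of human transcription factors made in yeast were pooled with that sample and incubated with 200 nmole of a random double-stranded 16-mer DNA library in Tris/NaCl/DTT/glycerol buffer at room temperature for 30 min. Washing, 0.1% formaldehyde crosslinking, proximity ligation, PCR and Illumina NextSeq500 sequencing followed.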

[2] = target: T2, ELK1 (Homo sapiens, UniProt P19419 1-428)
T2 sequence: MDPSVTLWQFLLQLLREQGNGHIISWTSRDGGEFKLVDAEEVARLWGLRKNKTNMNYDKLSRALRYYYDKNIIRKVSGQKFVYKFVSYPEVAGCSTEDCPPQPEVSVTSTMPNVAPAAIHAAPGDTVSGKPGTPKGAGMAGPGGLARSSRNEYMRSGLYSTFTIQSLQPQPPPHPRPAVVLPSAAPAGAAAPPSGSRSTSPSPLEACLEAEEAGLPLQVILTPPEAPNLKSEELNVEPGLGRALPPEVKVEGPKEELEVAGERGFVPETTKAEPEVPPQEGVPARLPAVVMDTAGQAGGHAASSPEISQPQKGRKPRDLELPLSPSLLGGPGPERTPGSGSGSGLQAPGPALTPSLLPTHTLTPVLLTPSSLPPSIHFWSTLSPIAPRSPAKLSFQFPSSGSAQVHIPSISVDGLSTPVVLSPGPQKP
Procedure, shortened: as §1

[3] = target: T3, GABPA (Homo sapiens, UniProt Q06546 1-454)
T3 sequence: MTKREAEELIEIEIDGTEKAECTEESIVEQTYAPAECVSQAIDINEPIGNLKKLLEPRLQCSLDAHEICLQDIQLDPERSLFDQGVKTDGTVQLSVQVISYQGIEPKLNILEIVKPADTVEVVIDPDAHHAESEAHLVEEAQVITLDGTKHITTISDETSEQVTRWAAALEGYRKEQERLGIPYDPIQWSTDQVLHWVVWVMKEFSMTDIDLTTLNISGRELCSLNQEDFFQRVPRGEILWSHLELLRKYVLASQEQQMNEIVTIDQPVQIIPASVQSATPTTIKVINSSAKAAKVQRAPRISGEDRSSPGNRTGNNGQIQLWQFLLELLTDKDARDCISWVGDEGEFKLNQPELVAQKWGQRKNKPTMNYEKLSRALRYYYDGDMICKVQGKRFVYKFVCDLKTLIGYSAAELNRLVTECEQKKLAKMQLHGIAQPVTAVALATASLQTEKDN
Procedure, shortened: as §1

[4] = target: T4, ERG (Homo sapiens, UniProt P11308 1-479)
T4 sequence: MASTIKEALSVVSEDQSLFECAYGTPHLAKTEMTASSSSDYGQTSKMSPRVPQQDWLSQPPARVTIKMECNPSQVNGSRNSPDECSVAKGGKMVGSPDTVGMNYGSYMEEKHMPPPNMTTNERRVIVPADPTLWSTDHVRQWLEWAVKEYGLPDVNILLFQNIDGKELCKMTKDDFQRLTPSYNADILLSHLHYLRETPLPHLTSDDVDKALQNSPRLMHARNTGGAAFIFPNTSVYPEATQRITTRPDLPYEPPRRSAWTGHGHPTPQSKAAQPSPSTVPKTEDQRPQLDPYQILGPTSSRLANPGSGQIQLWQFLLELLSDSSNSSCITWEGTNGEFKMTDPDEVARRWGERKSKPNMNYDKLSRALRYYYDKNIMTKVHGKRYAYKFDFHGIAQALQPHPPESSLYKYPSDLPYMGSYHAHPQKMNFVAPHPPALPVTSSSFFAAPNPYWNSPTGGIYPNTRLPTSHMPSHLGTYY
Procedure, shortened: as §1

[5] = target: ELF1 (Homo sapiens, UniProt P32519 1-619)
Procedure, shortened: as §1

[6] = target: T5, EHF (Homo sapiens, UniProt Q9NZC4 1-300)
T5 sequence: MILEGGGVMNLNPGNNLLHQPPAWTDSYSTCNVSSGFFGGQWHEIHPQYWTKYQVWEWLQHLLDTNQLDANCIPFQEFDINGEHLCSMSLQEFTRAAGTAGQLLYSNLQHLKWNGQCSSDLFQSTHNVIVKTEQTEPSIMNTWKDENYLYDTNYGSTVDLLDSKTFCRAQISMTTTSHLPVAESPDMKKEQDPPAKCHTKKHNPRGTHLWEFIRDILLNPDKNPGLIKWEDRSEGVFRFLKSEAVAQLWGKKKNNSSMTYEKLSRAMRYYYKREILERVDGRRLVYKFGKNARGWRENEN
Procedure, shortened: as §1

[7] = target: SPI1 (Homo sapiens, UniProt P17947 1-270)
Procedure, shortened: as §1

[8] = target: SPIB (Homo sapiens, UniProt Q01892 1-262)
Procedure, shortened: as §1

[9] = target: T6, ELK3 (Homo sapiens, UniProt P41970 1-407)
T6 sequence: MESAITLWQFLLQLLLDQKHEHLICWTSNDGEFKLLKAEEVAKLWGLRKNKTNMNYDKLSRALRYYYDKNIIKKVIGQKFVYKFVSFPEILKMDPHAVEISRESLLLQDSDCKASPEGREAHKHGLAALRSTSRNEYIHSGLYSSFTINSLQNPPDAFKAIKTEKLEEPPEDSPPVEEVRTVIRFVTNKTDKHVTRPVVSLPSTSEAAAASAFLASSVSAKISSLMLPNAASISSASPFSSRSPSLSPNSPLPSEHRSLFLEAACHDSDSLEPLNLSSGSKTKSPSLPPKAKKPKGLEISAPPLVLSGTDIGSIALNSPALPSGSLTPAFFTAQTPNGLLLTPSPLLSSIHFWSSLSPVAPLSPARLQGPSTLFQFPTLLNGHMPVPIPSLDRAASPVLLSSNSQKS
Procedure, shortened: as §1

Chain of SPIB (Q01892 whole entry): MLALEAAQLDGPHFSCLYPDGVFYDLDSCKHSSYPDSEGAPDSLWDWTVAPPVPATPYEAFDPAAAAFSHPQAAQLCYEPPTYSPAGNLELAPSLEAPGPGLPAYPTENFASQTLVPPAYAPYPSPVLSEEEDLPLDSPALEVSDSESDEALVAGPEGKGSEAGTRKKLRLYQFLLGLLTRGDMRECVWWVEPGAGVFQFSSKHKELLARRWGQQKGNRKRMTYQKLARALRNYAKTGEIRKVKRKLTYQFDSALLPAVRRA
Chain of ELF1 (P32519 whole entry): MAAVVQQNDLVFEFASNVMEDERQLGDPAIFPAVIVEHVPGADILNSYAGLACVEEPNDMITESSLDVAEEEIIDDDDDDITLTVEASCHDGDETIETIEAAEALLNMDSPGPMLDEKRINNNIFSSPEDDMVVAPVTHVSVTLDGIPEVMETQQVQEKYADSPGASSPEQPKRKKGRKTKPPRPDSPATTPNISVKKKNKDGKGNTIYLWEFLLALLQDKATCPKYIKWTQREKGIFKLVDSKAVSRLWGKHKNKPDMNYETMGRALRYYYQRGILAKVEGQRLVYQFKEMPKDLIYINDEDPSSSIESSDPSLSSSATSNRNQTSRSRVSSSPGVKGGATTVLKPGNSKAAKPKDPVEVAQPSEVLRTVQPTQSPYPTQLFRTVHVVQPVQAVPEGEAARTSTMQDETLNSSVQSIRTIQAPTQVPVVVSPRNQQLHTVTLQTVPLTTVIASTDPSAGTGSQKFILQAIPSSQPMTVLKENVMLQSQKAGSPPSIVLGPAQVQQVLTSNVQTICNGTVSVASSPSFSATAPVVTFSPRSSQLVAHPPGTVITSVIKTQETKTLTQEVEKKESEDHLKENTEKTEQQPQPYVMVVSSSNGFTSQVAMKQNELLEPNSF

Sequence | binding signal [1] | binding signal [2] | binding signal [3] | binding signal [4] | binding signal [5] | binding signal [6] | binding signal [7] | binding signal [8] | binding signal [9]
GTACTT | 1.92 fold enrichment (6-mer frequency, TF over GST control) | 2.32 fold enrichment (6-mer frequency, TF over GST control) | 1.81 fold enrichment (6-mer frequency, TF over GST control) | 1.88 fold enrichment (6-mer frequency, TF over GST control) | 1.9 fold enrichment (6-mer frequency, TF over GST control) | 1.96 fold enrichment (6-mer frequency, TF over GST control) | 1.94 fold enrichment (6-mer frequency, TF over GST control) | 1.78 fold enrichment (6-mer frequency, TF over GST control) | 2.51 fold enrichment (6-mer frequency, TF over GST control)
ATGGAT | 1.06 fold enrichment (6-mer frequency, TF over GST control) | 1.11 fold enrichment (6-mer frequency, TF over GST control) | 1.18 fold enrichment (6-mer frequency, TF over GST control) | 1.08 fold enrichment (6-mer frequency, TF over GST control) | 1.04 fold enrichment (6-mer frequency, TF over GST control) | 1.09 fold enrichment (6-mer frequency, TF over GST control) | 1.06 fold enrichment (6-mer frequency, TF over GST control) | 1.14 fold enrichment (6-mer frequency, TF over GST control) | 1.2 fold enrichment (6-mer frequency, TF over GST control)
TTCATG | 1.35 fold enrichment (6-mer frequency, TF over GST control) | 1.26 fold enrichment (6-mer frequency, TF over GST control) | 1.35 fold enrichment (6-mer frequency, TF over GST control) | 1.28 fold enrichment (6-mer frequency, TF over GST control) | 1.33 fold enrichment (6-mer frequency, TF over GST control) | 1.29 fold enrichment (6-mer frequency, TF over GST control) | 1.32 fold enrichment (6-mer frequency, TF over GST control) | 1.34 fold enrichment (6-mer frequency, TF over GST control) | 1.22 fold enrichment (6-mer frequency, TF over GST control)
ATCCGG | 2.65 fold enrichment (6-mer frequency, TF over GST control) | 2.59 fold enrichment (6-mer frequency, TF over GST control) | 2.37 fold enrichment (6-mer frequency, TF over GST control) | 3.22 fold enrichment (6-mer frequency, TF over GST control) | 2.29 fold enrichment (6-mer frequency, TF over GST control) | 2.65 fold enrichment (6-mer frequency, TF over GST control) | 2.37 fold enrichment (6-mer frequency, TF over GST control) | 2.77 fold enrichment (6-mer frequency, TF over GST control) | 2.66 fold enrichment (6-mer frequency, TF over GST control)
TTAATG | 1.24 fold enrichment (6-mer frequency, TF over GST control) | 1.27 fold enrichment (6-mer frequency, TF over GST control) | 1.3 fold enrichment (6-mer frequency, TF over GST control) | 1.14 fold enrichment (6-mer frequency, TF over GST control) | 1.17 fold enrichment (6-mer frequency, TF over GST control) | 1.19 fold enrichment (6-mer frequency, TF over GST control) | 1.24 fold enrichment (6-mer frequency, TF over GST control) | 1.2 fold enrichment (6-mer frequency, TF over GST control) | 1.14 fold enrichment (6-mer frequency, TF over GST control)
AATGTC | 1.16 fold enrichment (6-mer frequency, TF over GST control) | 1.21 fold enrichment (6-mer frequency, TF over GST control) | 1.23 fold enrichment (6-mer frequency, TF over GST control) | 1.27 fold enrichment (6-mer frequency, TF over GST control) | 1.22 fold enrichment (6-mer frequency, TF over GST control) | 1.29 fold enrichment (6-mer frequency, TF over GST control) | 1.23 fold enrichment (6-mer frequency, TF over GST control) | 1.25 fold enrichment (6-mer frequency, TF over GST control) | 1.23 fold enrichment (6-mer frequency, TF over GST control)
CCTTGG | 1.28 fold enrichment (6-mer frequency, TF over GST control) | 1.41 fold enrichment (6-mer frequency, TF over GST control) | 1.34 fold enrichment (6-mer frequency, TF over GST control) | 1.28 fold enrichment (6-mer frequency, TF over GST control) | 1.28 fold enrichment (6-mer frequency, TF over GST control) | 1.37 fold enrichment (6-mer frequency, TF over GST control) | 1.24 fold enrichment (6-mer frequency, TF over GST control) | 1.32 fold enrichment (6-mer frequency, TF over GST control) | 1.4 fold enrichment (6-mer frequency, TF over GST control)
TAAAAG | 1.12 fold enrichment (6-mer frequency, TF over GST control) | 1.18 fold enrichment (6-mer frequency, TF over GST control) | 1.24 fold enrichment (6-mer frequency, TF over GST control) | 1.1 fold enrichment (6-mer frequency, TF over GST control) | 1.12 fold enrichment (6-mer frequency, TF over GST control) | 1.16 fold enrichment (6-mer frequency, TF over GST control) | 1.31 fold enrichment (6-mer frequency, TF over GST control) | 1.18 fold enrichment (6-mer frequency, TF over GST control) | 1.15 fold enrichment (6-mer frequency, TF over GST control)
